Laboratory results taken from PubChem BioAssay AID504909 (Southern Research Specialized Biocontainment Screening …, 2011).
Entries with a potency or affinity are not part of this list. Active and inactive are the calls of the source. How the calls were made is not given here.

experiment: Vero cell cytotoxicity, dose response, cytotoxicity control for M. tuberculosis growth inhibitor project, Vero cells, purified and synthesized compounds, set 5 (AID 504909); conditions: series mostly up to 100 µM

| Compound | outcome |
| --- | --- |
| Cc1nc(SCC(N)=O)[nH]c(=O)c1C | inactive |
| CCCc1cc(C(N)=S)ccn1 | inactive |
| COC(=O)c1ccc(CNc2c(N3CCCC3)c(=O)c2=O)cc1 | inactive |
| COC(=O)C(C)Oc1ccc(Cc2ncc(C(F)(F)F)cc2Cl)cc1 (centres undefined) | inactive |
| CC1CCN(C(=O)CSc2nc3ccccc3c(=O)[nH]2)CC1 | inactive |
| CN[C@@H]1[C@H](O[C@H]2[C@H](O[C@H]3[C@H](O)[C@@H](O)[C@H](N=C(N)N)[C@@H](O)[C@@H]3N=C(N)N)O[C@@H](C)[C@]2(O)C=O)O[C@@H](CO)[C@H](O)[C@H]1O | inactive |
| O=C(CSc1nc2c(c(=O)[nH]1)CCCC2)NC1CCCCC1 | inactive |
| CCSc1nc(C)c(C)c(=O)[nH]1 | inactive |
| COc1c(N2CCNC(C)C2)c(F)cc2c(=O)c(C(=O)O)cn(C3CC3)c12 (centres undefined) | inactive |
| CN(C)C(=O)CSc1nc2ccccc2c(=O)[nH]1 | inactive |
| NNC(=O)c1ccncc1 | inactive |
| CC(Sc1nc2ccccc2c(=O)[nH]1)C(=O)NC1CCCCC1 (centres undefined) | inactive |
| Cc1nc(SCC(=O)N(C)c2ccccc2)[nH]c(=O)c1C | inactive |
| O=C(CSc1nc2ccccc2c(=O)[nH]1)N1CCOCC1 | inactive |
| O=C(CSc1nc2ccccc2c(=O)[nH]1)NC1CCCCC1 | inactive |
| Cc1ccc(NC(=O)COC(=O)CCc2c[nH]c3ccccc23)cc1[N+](=O)[O-] | inactive |
| O=C(CSc1nc2ccccc2c(=O)[nH]1)NC1CCCC1 | inactive |
| CCC(Sc1nc2ccccc2c(=O)[nH]1)C(=O)NC1CCCCC1 (centres undefined) | inactive |
| CC[C@@H](CO)NCCN[C@@H](CC)CO | inactive |
